# Data reported in ChEMBL document CHEMBL1157539, “Thousands of chemical starting points for antimalarial lead identification” (Nature, 2010).
# Test system: Plasmodium falciparum
# Experiment: GSK_TCMDC: Inhibition of Plasmodium falciparum Dd2 in whole red blood cells, using parasite LDH activity as an index of growth. Test compounds present at 2uM
# Type: functional
row,Structure (SMILES),Inhibition [%]
1,CCCCNC(=O)c1[nH]c2c(NC(=O)COc3ccccc3)cccc2c1-c1cccc(NC(=O)C(N)CO)c1 (stereo not given),0
2,CNC(=O)c1c(NC(=O)c2cccs2)sc2c1CCCC2,2
3,COc1ccc(CN2CCCN(Cc3cccc(NC(=O)c4ccc(Cl)c(Cl)c4)c3)CC2)cc1.O=C(O)C(F)(F)F,19
4,COc1ccc2ncc(F)c(NC(=O)C3CCC(NCc4cc5c(F)cccc5[nH]4)CC3)c2n1.Cl (stereo not given),29
5,CC1CN(c2cnn(Cc3ccc(NC(=O)Nc4cccc(C(F)(F)F)c4)cc3)c(=O)c2Cl)CC(C)N1.O=C(O)C(F)(F)F (stereo not given),31
6,Cc1cc(NC(=O)c2coc3cc(F)c(N4CC(C)N(C)C(C)C4)cc23)cnc1-c1ccc(C#N)cc1.Cl (stereo not given),71
7,CCC(C)CN1CCN(c2ccc(NC(=O)c3cccs3)cc2)CC1C.O=C(O)C(F)(F)F (stereo not given),94
8,CCC1CN2CCc3c([nH]c4ccc(OC)cc34)C2CC1CC1NCCc2cc(OC)c(OC)cc21.Cl (stereo not given),21
9,Cl.O=S(=O)(Nc1cc2c(cc1OCc1ccccc1)CCN(C1CCC1)CC2)c1ccc(-c2ccc(Cl)cc2)cc1,12
10,COc1ccccc1CCNc1nc(C)cc(N[C@@H](Cc2ccccc2)C(=O)Nc2ccccc2)n1.O=C(O)C(F)(F)F,86
11,Cc1[nH]c(C)c(-c2ccc(-c3cccc(Cl)c3)nc2)c(=O)c1Br,96
12,CCCCCCNC(=O)C(N)CCCC(N)C(=O)NCCCCCC.Cc1ccc(S(=O)(=O)O)cc1 (stereo not given),0
13,CCN(CC)CCN(CCN(CC)CC)c1ccc2c(c1)Sc1c(Cl)ccc(Cl)c1S2.Cl,94
14,Clc1cc(Nc2ccnc3ccc(Br)cc23)ccc1Oc1ccc2ccccc2c1Cl,93
15,COc1cc(NC(=O)/C=C/c2ccccc2OC(F)(F)F)cc(OCCN2CCC(O)(c3ccccc3)CC2)c1.O=C(O)C(=O)O,50
16,CN(C(=O)C(C)(C)Oc1ccc(Cl)cc1)C1CCN(CCCCCNC(=O)/C=C/c2ccc(Cl)c(Cl)c2)CC1,26
17,COc1ccc(C(=O)Nc2ccc(Cl)cc2C(=O)Nc2ccncc2)cc1,29
18,COc1cc(Nc2nc(N)c3cc(OC)c(OC)cc3n2)cc(OC)c1.Cl,100
19,CCN(CC)CCNc1ccnc2ccc3ccccc3c12,67
20,CN(C)CCOc1ccc(-c2cc(-c3ccncc3)c(-c3ccc(Cl)c(O)c3)o2)cc1.Cl,93

row,Structure (SMILES),Inhibition [%]
1,CC(C)OC(=O)c1ccccc1S(N)(=O)=O,0
2,Cc1ccc(O)cc1Nc1ccnc2cc(-c3ccncc3)ccc12.Cl,84
3,CCCCNCc1ccc(-c2nc(CN(CCCn3ccnc3)C(=O)C3COc4ccccc4O3)cs2)cc1.O=C(O)C(F)(F)F (stereo not given),8
4,COc1cc2nc(N3CCC(CNC(=O)c4ccc(-c5ccc(-c6noc(C)n6)cc5)cc4)CC3)nc(N)c2cc1OC,100
5,C=Cc1c(C2CCN(CCCCNC(=O)c3ccc(-c4ccc(C#N)cc4)cc3)CC2)ccc2c1CCCC2,75
6,CC(C)(C)OC(=O)NCC(=O)N(Cc1ccccc1)Cc1ccccc1,93
7,COc1ccc(CNCc2ccc(-c3ccc(-c4nc5cc(F)ccc5[nH]4)cc3)cc2)cc1.O=C(O)C(F)(F)F,83
8,CCCCCCCN1CC[C@@H](CCCc2ccnc3ccc(OCCN4CCOCC4)cc23)[C@@H](CC)C1.O=C(O)C(=O)O,3
9,CCC1CN(CCCn2c3ccccc3c3ccccc32)C(CC)CN1.Cl (stereo not given),0
10,O=C(CCc1c[nH]cn1)Nc1cccc(-c2cccc(-c3nc4cc(C(F)(F)F)ccc4[nH]3)c2)c1,99
11,COc1ccc2ncc(F)c(CCN3CC[C@H](NC(=O)c4ccc5c(n4)NC(=O)CS5)[C@H](O)C3)c2n1.Cl,88
12,O=C(COc1ccc(C(=O)c2ccccc2)cc1)Nc1nccs1,18
13,Oc1cccc(-c2nc(-c3ccccc3)c(-c3ccc4oc5ccc(-c6[nH]c(-c7cccc(O)c7)nc6-c6ccccc6)cc5c4c3)[nH]2)c1,35
14,CCN(CC)C(=O)C(=O)c1c[nH]c2ccc(Cl)cc12,96
15,CC(=O)CC(=O)N1CCN(c2ccccc2)CC1,0
16,Cl.Fc1cc(CN2CCCC2)ccc1OCCCN1CCN(c2cccc(Cl)c2Cl)CC1,15
17,CC(C)(C)c1ccc(CN2CCC(CNC(=O)c3cc(-c4cccc(Cl)c4)cs3)C2)cc1.O=C(O)C(F)(F)F (stereo not given),83
18,CCOC(=O)c1ccc(-n2c(C)cc(C=C3SC(=Nc4ccccc4)N(C4CCCC4)C3=O)c2C)cc1,61
19,CCc1c(CCNCCCCCCNC(C)(C)Cc2ccc3c(c2CC)OCO3)ccc(OC)c1OC.Cl,50
20,Cl.O=c1cc(NCCCNCc2cc(Br)cs2)[nH]c2ccccc12,5

# Test system: HepG2
# Experiment: GSK_TCMDC: Percent inhibition of human HepG2 cell line. Test compounds present at 10uM.
# Type: functional
row,Structure (SMILES),Inhibition [%]
1,CCCCNC(=O)c1[nH]c2c(NC(=O)COc3ccccc3)cccc2c1-c1cccc(NC(=O)C(N)CO)c1 (stereo not given),11
2,CNC(=O)c1c(NC(=O)c2cccs2)sc2c1CCCC2,2
3,COc1ccc(CN2CCCN(Cc3cccc(NC(=O)c4ccc(Cl)c(Cl)c4)c3)CC2)cc1.O=C(O)C(F)(F)F,38
4,COc1ccc2ncc(F)c(NC(=O)C3CCC(NCc4cc5c(F)cccc5[nH]4)CC3)c2n1.Cl (stereo not given),39
5,CC1CN(c2cnn(Cc3ccc(NC(=O)Nc4cccc(C(F)(F)F)c4)cc3)c(=O)c2Cl)CC(C)N1.O=C(O)C(F)(F)F (stereo not given),0
6,Cc1cc(NC(=O)c2coc3cc(F)c(N4CC(C)N(C)C(C)C4)cc23)cnc1-c1ccc(C#N)cc1.Cl (stereo not given),35
7,CCC(C)CN1CCN(c2ccc(NC(=O)c3cccs3)cc2)CC1C.O=C(O)C(F)(F)F (stereo not given),0
8,CCC1CN2CCc3c([nH]c4ccc(OC)cc34)C2CC1CC1NCCc2cc(OC)c(OC)cc21.Cl (stereo not given),17
9,Cl.O=S(=O)(Nc1cc2c(cc1OCc1ccccc1)CCN(C1CCC1)CC2)c1ccc(-c2ccc(Cl)cc2)cc1,18
10,COc1ccccc1CCNc1nc(C)cc(N[C@@H](Cc2ccccc2)C(=O)Nc2ccccc2)n1.O=C(O)C(F)(F)F,30
11,Cc1[nH]c(C)c(-c2ccc(-c3cccc(Cl)c3)nc2)c(=O)c1Br,10
12,CCCCCCNC(=O)C(N)CCCC(N)C(=O)NCCCCCC.Cc1ccc(S(=O)(=O)O)cc1 (stereo not given),0
13,CCN(CC)CCN(CCN(CC)CC)c1ccc2c(c1)Sc1c(Cl)ccc(Cl)c1S2.Cl,31
14,Clc1cc(Nc2ccnc3ccc(Br)cc23)ccc1Oc1ccc2ccccc2c1Cl,5
15,COc1cc(NC(=O)/C=C/c2ccccc2OC(F)(F)F)cc(OCCN2CCC(O)(c3ccccc3)CC2)c1.O=C(O)C(=O)O,61
16,CN(C(=O)C(C)(C)Oc1ccc(Cl)cc1)C1CCN(CCCCCNC(=O)/C=C/c2ccc(Cl)c(Cl)c2)CC1,86
17,COc1ccc(C(=O)Nc2ccc(Cl)cc2C(=O)Nc2ccncc2)cc1,7
18,COc1cc(Nc2nc(N)c3cc(OC)c(OC)cc3n2)cc(OC)c1.Cl,7
19,CCN(CC)CCNc1ccnc2ccc3ccccc3c12,5
20,CN(C)CCOc1ccc(-c2cc(-c3ccncc3)c(-c3ccc(Cl)c(O)c3)o2)cc1.Cl,0

row,Structure (SMILES),Inhibition [%]
1,CC(C)OC(=O)c1ccccc1S(N)(=O)=O,0
2,Cc1ccc(O)cc1Nc1ccnc2cc(-c3ccncc3)ccc12.Cl,16
3,CCCCNCc1ccc(-c2nc(CN(CCCn3ccnc3)C(=O)C3COc4ccccc4O3)cs2)cc1.O=C(O)C(F)(F)F (stereo not given),6
4,COc1cc2nc(N3CCC(CNC(=O)c4ccc(-c5ccc(-c6noc(C)n6)cc5)cc4)CC3)nc(N)c2cc1OC,96
5,C=Cc1c(C2CCN(CCCCNC(=O)c3ccc(-c4ccc(C#N)cc4)cc3)CC2)ccc2c1CCCC2,75
6,CC(C)(C)OC(=O)NCC(=O)N(Cc1ccccc1)Cc1ccccc1,0
7,COc1ccc(CNCc2ccc(-c3ccc(-c4nc5cc(F)ccc5[nH]4)cc3)cc2)cc1.O=C(O)C(F)(F)F,70
8,CCCCCCCN1CC[C@@H](CCCc2ccnc3ccc(OCCN4CCOCC4)cc23)[C@@H](CC)C1.O=C(O)C(=O)O,14
9,CCC1CN(CCCn2c3ccccc3c3ccccc32)C(CC)CN1.Cl (stereo not given),69
10,O=C(CCc1c[nH]cn1)Nc1cccc(-c2cccc(-c3nc4cc(C(F)(F)F)ccc4[nH]3)c2)c1,17
11,COc1ccc2ncc(F)c(CCN3CC[C@H](NC(=O)c4ccc5c(n4)NC(=O)CS5)[C@H](O)C3)c2n1.Cl,20
12,O=C(COc1ccc(C(=O)c2ccccc2)cc1)Nc1nccs1,0
13,Oc1cccc(-c2nc(-c3ccccc3)c(-c3ccc4oc5ccc(-c6[nH]c(-c7cccc(O)c7)nc6-c6ccccc6)cc5c4c3)[nH]2)c1,30
14,CCN(CC)C(=O)C(=O)c1c[nH]c2ccc(Cl)cc12,1
15,CC(=O)CC(=O)N1CCN(c2ccccc2)CC1,54
16,Cl.Fc1cc(CN2CCCC2)ccc1OCCCN1CCN(c2cccc(Cl)c2Cl)CC1,67
17,CC(C)(C)c1ccc(CN2CCC(CNC(=O)c3cc(-c4cccc(Cl)c4)cs3)C2)cc1.O=C(O)C(F)(F)F (stereo not given),44
18,CCOC(=O)c1ccc(-n2c(C)cc(C=C3SC(=Nc4ccccc4)N(C4CCCC4)C3=O)c2C)cc1,2
19,CCc1c(CCNCCCCCCNC(C)(C)Cc2ccc3c(c2CC)OCO3)ccc(OC)c1OC.Cl,100
20,Cl.O=c1cc(NCCCNCc2cc(Br)cs2)[nH]c2ccccc12,11
